# Measurements reported in PubChem BioAssay.
# Unmarked numbers belong to inactive results. This is one part of the list. Active and inactive are the calls of the source.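 How the source made its calls, unless noted: active means mean inhibition above the low-control mean inhibition plus three low-control SD (cut at about 11% in these data); inactive means the rest.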
# Assays:
# [1] = target: Nuclear receptor coactivator 1 (Homo sapiens) (UniProt Q15788); assay: SRC1 coactivator transcriptional activity inhibitors, confirmation, cell-based, luminescence, quadruplicate (AID 588820;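 active means mean inhibition above 46.68%, the untreated control wells mean plus 3 SD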;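 further: 0% = DMSO wells and 100% = gossypol 36 µM treated wells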); details: HEK293 GAL4-SRC1 luciferase reporter, at 3.6 µM, hits give high values
# Nuclear receptor coactivator 1 (Homo sapiens), sequence (Q15788 whole entry, looked up, the tested form may be a part): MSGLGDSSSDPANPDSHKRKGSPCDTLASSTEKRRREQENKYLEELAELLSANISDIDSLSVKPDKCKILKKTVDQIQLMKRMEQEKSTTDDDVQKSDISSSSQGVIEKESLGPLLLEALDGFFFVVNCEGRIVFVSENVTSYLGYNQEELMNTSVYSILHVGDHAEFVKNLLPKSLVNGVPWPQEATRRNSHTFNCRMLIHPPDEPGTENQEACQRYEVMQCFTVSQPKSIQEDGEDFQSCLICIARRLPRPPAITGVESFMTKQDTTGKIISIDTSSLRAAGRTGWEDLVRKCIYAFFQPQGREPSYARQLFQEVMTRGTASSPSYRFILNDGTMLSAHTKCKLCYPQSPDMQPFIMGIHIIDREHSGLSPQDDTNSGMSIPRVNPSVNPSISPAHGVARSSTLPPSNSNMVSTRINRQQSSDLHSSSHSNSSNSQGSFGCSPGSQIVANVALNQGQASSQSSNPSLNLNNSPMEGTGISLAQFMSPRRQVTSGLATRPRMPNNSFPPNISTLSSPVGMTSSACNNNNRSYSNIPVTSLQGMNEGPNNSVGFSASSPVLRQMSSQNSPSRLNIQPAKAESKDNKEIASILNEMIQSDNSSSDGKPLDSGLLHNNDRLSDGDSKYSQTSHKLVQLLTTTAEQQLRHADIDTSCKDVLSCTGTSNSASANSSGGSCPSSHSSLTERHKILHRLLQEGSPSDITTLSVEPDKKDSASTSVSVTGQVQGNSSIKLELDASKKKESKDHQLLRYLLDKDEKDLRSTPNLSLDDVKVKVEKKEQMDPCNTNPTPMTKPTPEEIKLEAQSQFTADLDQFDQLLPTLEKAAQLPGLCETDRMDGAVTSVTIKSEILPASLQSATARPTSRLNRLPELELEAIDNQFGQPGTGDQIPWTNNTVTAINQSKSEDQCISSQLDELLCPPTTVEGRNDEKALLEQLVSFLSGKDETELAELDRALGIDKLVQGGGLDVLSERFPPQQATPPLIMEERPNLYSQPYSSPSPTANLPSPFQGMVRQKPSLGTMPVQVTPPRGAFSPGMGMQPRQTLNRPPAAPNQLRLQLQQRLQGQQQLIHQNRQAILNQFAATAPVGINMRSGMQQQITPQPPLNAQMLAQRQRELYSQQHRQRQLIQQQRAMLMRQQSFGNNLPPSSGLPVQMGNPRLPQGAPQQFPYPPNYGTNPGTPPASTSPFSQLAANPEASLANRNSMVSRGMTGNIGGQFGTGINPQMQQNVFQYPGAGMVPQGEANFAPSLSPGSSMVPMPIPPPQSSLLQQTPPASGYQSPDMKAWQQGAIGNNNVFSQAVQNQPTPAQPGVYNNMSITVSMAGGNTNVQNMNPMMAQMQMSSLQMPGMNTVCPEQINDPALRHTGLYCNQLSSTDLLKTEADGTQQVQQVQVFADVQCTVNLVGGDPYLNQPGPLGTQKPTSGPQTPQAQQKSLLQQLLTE
# [2] = VP16 transactivation inhibitors, counter-screen for SRC1 inhibitor project, cell-based, luminescence, high throughput (AID 588824; in the data active means inhibition above about 25%); details: cell-based VP16 transactivation luciferase luminescence; at 3.6 µM; hits give high values
# [3] = Gal4-VP16 luciferase reporter inhibitors, counter-screen for COUP-TFII antagonist project, cell-based, luminescence, HEK293 (AID 687007; in the data active means inhibition above about 13%); details: at 8.5 µM, hits give high values
# [4] = target: COUP transcription factor 2 (Homo sapiens) (UniProt P24468); assay: NR2F2 transcriptional activity inhibitors, confirmation, cell-based, luciferase reporter, HEK293, triplicate (AID 687008;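 active means mean inhibition over three repeats above a set limit taken from the earlier primary screen, cut at about 38% in these data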;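 further: 100% = cells given the luciferase reporter alone without the COUP-TF2 vector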); details: HEK293 NGFI-A luciferase reporter, luminescence; at 8.5 µM; hits give high values
# COUP transcription factor 2 (Homo sapiens), sequence (P24468 whole entry, looked up): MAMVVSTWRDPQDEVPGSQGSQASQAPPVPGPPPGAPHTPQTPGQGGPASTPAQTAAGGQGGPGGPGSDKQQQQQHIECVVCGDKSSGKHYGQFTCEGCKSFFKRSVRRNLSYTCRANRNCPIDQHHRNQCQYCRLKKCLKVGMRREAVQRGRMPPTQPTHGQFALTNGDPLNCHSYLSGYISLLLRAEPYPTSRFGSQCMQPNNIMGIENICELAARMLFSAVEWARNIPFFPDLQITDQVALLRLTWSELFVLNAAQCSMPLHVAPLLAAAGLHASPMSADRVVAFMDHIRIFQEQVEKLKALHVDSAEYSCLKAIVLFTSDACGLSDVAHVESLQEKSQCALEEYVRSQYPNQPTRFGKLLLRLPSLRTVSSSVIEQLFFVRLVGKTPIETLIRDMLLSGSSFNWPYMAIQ
# [5] = target: Receptor-interacting serine/threonine-protein kinase 2 (Homo sapiens) (UniProt O43353); assay: NOD2-RIPK2 binding disruptors, retest, confirmation, fluorescence, CHO cells, BLA complementation, triplicate (AID 624370;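 active means mean inhibition across replicates above a set limit taken from the earlier primary screen, cut at about 21% in these data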;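 further: 0% = DMSO-only wells and the high end = clavulanate BLA-blocked wells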); details: CCF4 FRET, at 4.98 µM, hits give high values
# Receptor-interacting serine/threonine-protein kinase 2 (Homo sapiens), sequence (O43353 whole entry, looked up): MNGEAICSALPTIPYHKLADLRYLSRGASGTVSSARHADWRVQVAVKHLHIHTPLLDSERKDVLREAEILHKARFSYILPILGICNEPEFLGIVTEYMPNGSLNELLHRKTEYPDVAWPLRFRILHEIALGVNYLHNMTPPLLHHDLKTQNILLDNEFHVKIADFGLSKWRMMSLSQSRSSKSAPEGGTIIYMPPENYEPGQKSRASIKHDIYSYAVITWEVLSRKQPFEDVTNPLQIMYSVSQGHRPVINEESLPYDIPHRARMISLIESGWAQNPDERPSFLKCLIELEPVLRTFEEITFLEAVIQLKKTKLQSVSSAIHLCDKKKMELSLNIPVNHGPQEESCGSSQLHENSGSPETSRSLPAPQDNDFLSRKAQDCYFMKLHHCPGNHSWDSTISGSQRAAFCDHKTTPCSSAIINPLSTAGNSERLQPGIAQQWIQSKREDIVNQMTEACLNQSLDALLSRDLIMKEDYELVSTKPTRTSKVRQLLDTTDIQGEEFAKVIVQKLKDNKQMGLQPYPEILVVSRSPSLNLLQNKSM
# [6] = beta-lactamase reporter inhibitors in CHO cells, confirmation, artefact control for NOD2-RIPK2 interaction inhibitor project, cell-based, CHO-K1 CMV-bla, CCF4 FRET, fluorescence (AID 624371); details: CCF4 FRET ratio, counterscreen, at 4.98 µM, hits give high values;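 further: 0% = DMSO only wells and 100% = clavulanate high control wells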
# [7] = system: transactivating tegument protein VP16 (Human herpesvirus 1); assay: VP16 transactivation reporter inhibitors, counter-screen for SRC2 inhibitor project, cell-based, luminescence, single concentration (AID 652007; in the data active means inhibition above about 36%); details: cell-based VP16 transactivation luciferase reporter, at 8.9 µM, hits give high values
# [8] = target: Nuclear receptor coactivator 2 (Homo sapiens) (UniProt Q15596); assay: SRC2 coactivator transcriptional activity inhibitors, confirmation, cell-based, luminescence, HEK293, triplicate (AID 652008;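 active means mean inhibition above 46.5%, the solvent-only control mean plus 3 SD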;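 further: 0% = DMSO-treated cells and 100% = Gossypol at 36 µM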); details: HEK293 GAL4-SRC2 luciferase reporter, at 8.9 µM, hits give high values
# Nuclear receptor coactivator 2 (Homo sapiens), sequence (Q15596 whole entry, looked up, the tested form may be a part): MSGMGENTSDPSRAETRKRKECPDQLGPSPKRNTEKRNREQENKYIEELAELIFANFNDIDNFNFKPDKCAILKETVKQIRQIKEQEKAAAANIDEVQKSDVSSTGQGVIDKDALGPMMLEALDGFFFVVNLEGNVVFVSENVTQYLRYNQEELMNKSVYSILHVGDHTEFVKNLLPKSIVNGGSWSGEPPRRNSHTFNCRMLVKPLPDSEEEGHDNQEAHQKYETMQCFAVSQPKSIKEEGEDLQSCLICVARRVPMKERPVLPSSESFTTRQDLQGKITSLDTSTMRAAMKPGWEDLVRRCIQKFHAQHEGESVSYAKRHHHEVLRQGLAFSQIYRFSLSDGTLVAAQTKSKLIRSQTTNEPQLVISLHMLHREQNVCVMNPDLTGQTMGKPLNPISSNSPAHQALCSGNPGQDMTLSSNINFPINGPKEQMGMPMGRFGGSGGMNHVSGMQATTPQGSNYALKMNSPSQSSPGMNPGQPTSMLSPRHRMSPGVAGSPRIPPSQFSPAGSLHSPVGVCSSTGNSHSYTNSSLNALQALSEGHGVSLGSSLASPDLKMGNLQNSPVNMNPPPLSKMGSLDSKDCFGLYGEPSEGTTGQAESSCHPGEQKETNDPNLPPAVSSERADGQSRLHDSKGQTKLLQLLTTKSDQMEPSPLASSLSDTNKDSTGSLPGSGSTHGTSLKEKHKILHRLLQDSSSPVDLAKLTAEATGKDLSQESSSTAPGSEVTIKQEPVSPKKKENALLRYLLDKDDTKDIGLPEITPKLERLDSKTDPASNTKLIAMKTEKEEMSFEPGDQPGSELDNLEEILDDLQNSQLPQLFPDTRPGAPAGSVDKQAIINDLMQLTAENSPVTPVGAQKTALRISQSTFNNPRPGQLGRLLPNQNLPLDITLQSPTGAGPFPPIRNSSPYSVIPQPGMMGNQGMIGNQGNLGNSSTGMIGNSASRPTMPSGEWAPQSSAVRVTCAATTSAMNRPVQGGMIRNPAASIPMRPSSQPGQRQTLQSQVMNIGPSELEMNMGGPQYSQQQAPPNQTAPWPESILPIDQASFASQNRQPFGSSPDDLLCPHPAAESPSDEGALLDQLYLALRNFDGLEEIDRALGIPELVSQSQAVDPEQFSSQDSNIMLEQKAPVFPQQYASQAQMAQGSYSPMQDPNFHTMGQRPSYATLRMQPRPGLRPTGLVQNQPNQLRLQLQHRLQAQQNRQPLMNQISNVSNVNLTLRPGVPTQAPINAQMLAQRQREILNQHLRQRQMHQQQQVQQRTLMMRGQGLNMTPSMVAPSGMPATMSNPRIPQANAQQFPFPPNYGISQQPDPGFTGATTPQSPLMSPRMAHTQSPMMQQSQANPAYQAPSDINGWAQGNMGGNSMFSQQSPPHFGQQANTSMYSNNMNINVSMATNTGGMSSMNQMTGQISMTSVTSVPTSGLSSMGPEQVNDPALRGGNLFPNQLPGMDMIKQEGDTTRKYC
# [9] = target: Photoreceptor-specific nuclear receptor (Homo sapiens) (UniProt Q9Y5X4); assay: NR2E3 agonist confirmation in cells, cell-based, luminescence, CHO-S two-hybrid (AID 624378;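 active means average inhibition above a cutoff equal to the mean inhibition of all tested compounds plus one SD, cut at about 70% in these data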;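 further: 0% = DMSO in NR2E3 cells and 100% = DMSO in cells lacking NR2E3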); details: CHO-S mammalian two-hybrid NR2E3-NCOR, luciferase luminescence; at 3.98 µM; hits give high values
# Photoreceptor-specific nuclear receptor (Homo sapiens), sequence (Q9Y5X4 whole entry, looked up, the tested form may be a part): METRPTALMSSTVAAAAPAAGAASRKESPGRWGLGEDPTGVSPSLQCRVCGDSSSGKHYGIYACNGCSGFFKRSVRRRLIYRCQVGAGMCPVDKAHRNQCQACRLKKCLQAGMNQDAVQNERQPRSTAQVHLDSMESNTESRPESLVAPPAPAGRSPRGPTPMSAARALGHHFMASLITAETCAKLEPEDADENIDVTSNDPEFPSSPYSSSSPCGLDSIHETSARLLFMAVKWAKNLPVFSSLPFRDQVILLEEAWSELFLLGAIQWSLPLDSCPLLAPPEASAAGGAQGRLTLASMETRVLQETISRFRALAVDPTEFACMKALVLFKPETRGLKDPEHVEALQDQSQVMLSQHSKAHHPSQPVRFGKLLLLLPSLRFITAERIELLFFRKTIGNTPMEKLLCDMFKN
# [10] = GAL4-VP16 reporter modulators, confirmation, counter-screen for NR2E3 agonist project, cell-based, luminescence, CHO-S, high throughput (AID 624379;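 active means mean inhibition above a cutoff equal to the average over all tested compounds plus one standard deviation, cut at about 70% in these data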;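 further: luciferase from a UAS reporter driven by GAL4-VP16 transactivation; 0% = DMSO with VP16-transfected cells and 100% = DMSO with cells lacking VP16; higher means less reporter light so more repression of VP16 activity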); details: CHO-S GAL4-VP16 luciferase reporter, at 3.98 µM, hits give high values
compound,measurement,setting,value
OC[C@@H]1CN(Cc2ccncc2)C[C@H](n2cnc3c(N4CCN(c5ccccc5)CC4)ncnc32)O1,inhibition,[1],2.2%
same,inhibition,[2],37.8% (active)
same,inhibition,[3],8.35%
same,inhibition,[4],44.6% (active)
COc1ccc2c(c1OC)C(=O)OC2Nc1nc(-c2ccccc2)cs1 (stereo unspecified),inhibition,[5],10.3%
same,inhibition,[6],6.11%
CCOC(=O)c1c(C)cc2c(CO)n[nH]c(=O)c2c1C,inhibition,[1],11.6%
same,inhibition,[2],23.1%
same,inhibition,[7],-8.56%
same,inhibition,[8],34.9%
Cc1noc(/C=C/c2ccco2)c1S(=O)(=O)N1CCC(C(=O)Nc2ccc(Cl)cn2)CC1,inhibition,[1],16.8%
same,inhibition,[2],24.4%
same,inhibition,[7],17.2%
same,inhibition,[8],24.2%
Cc1ccc(NC(=O)Cn2sc3ccccc3c2=O)cc1,inhibition,[5],33.2% (active)
same,inhibition,[6],3.75%
O=C(CCN1CCc2ccccc2C(O)(c2ccccc2)C1)c1ccc2c(c1)OCCO2 (stereo unspecified),inhibition,[5],3.17%
same,inhibition,[6],-1.26%
CC(C)CCNC(=O)c1sc2ccc(S(=O)(=O)N3CCCCC3)cc2c1N,inhibition,[1],13.5%
same,inhibition,[2],13.8%
same,inhibition,[7],7.45%
same,inhibition,[8],27.6%
O=C(CSc1ncn[nH]1)Nc1nc(-c2cccc([N+](=O)[O-])c2)cs1,inhibition,[5],2.59%
same,inhibition,[6],3.63%
Cc1cc(NC2CCCC2)n2ncc(-c3ccccc3)c2n1,inhibition,[1],-78.1%
same,inhibition,[2],-34.6%
same,inhibition,[7],-46.2%
same,inhibition,[8],36.5%
COc1cccc2sc(N(CCCN(C)C)C(=O)CCS(=O)(=O)c3ccccc3)nc12,inhibition,[5],40.3% (active)
same,inhibition,[6],8.45%
O=C1C=C(NCCc2cc(Br)c(O)c(Br)c2)C(=O)c2ncccc21,inhibition,[1],-170%
same,inhibition,[2],14.2%
same,inhibition,[7],4.39%
same,inhibition,[8],25.9%
CN(C)S(=O)(=O)N1CCC(Oc2cccc(C(=O)NC3CCCCC3)c2)CC1,inhibition,[1],-42%
same,inhibition,[2],22%
same,inhibition,[7],4.19%
same,inhibition,[8],13.4%
O=C(Nc1cccc2c1CCCC2)c1cc([N+](=O)[O-])ccc1Cl,inhibition,[1],19%
same,inhibition,[2],25%
same,inhibition,[7],48.5% (active)
same,inhibition,[8],62.2% (active)
CCn1ccnc1CN(C)Cc1cn[nH]c1-c1ccc(F)cc1F,inhibition,[1],30.6%
same,inhibition,[2],15.7%
same,inhibition,[7],-19.6%
same,inhibition,[8],10.5%
Cc1cccc(-n2ncc(Cl)c(Cl)c2=O)c1,inhibition,[5],31.5% (active)
same,inhibition,[6],2.52%
Cn1nnnc1Sc1ncnc2scc(-c3ccc4c(c3)OCO4)c12,inhibition,[1],0.44%
same,inhibition,[2],3.16%
same,inhibition,[7],0.45%
same,inhibition,[8],21.4%
CC(=O)Nc1ccc(C=Cc2ccc([N+](=O)[O-])cc2)cc1,inhibition,[5],21.3% (active)
same,inhibition,[6],33.9% (active)
O=C(Nc1ccc(N2CCN(C(=O)c3ccco3)CC2)c(Cl)c1)c1cc2ccccc2o1,inhibition,[1],-30.1%
same,inhibition,[2],6.89%
same,inhibition,[7],53.3% (active)
same,inhibition,[8],3.49%
O=C1CC(C(F)(F)C(F)(F)C(F)(F)C(F)(F)F)=Nc2ccccc2N1,inhibition,[5],-1.13%
same,inhibition,[6],0.83%
O=C1C(=O)N(CC2COc3ccccc3O2)c2ccccc21 (stereo unspecified),inhibition,[5],-7.75%
same,inhibition,[6],-10.2%
CN1CCN(/N=C/c2ccc(-c3ccc([N+](=O)[O-])cc3)o2)CC1,inhibition,[5],17.4%
same,inhibition,[6],23.5% (active)
Cc1nnc(SCC(=O)Nn2cnnc2)s1,inhibition,[5],-0.84%
same,inhibition,[6],-0.41%
C=CCNc1ncnc2ccc(Br)cc12,inhibition,[1],30.3%
same,inhibition,[2],21%
same,inhibition,[7],1.3%
same,inhibition,[8],42.1%
same,inhibition,[3],9.27%
same,inhibition,[4],22.7%
CN(c1ccc(C(=O)N2CCN(Cc3ccc4c(c3)OCO4)CC2)cc1)S(=O)(=O)c1ccccc1,inhibition,[1],14.7%
same,inhibition,[2],23%
same,inhibition,[7],31%
same,inhibition,[8],37.4%
COc1ccc(C(C[N+](=O)[O-])n2nc(C)cc2C)cc1 (stereo unspecified),inhibition,[5],40.9% (active)
same,inhibition,[6],-5.9%
O=C(NC1=CC(=O)c2ccccc2C1=O)c1ccccc1,inhibition,[5],89% (active)
same,inhibition,[6],-4.54%
same,inhibition,[9],6.41%
same,inhibition,[10],17.1%
Cc1cccc(NC(=O)c2ccc(COc3ccccc3[N+](=O)[O-])o2)n1,inhibition,[9],10%
same,inhibition,[10],26.1%
Cc1ccc(S(=O)(=O)N2CCN(c3ncnc4ccccc34)CC2)cc1,inhibition,[9],94.1% (active)
same,inhibition,[10],80.5% (active)
CCOC(=O)CC1(NC(=O)c2cc(COc3cncc(Cl)c3)on2)CCCCC1,inhibition,[9],20.2%
same,inhibition,[10],44.2%
COc1cccc(NS(=O)(=O)c2ccc(-c3coc(C)n3)cc2)c1,inhibition,[9],10.9%
same,inhibition,[10],37.3%
CCC(C)N1C(=O)S/C(=C/c2ccc(Sc3nc4ccccc4[nH]3)o2)C1=O (stereo unspecified),inhibition,[9],85.7% (active)
same,inhibition,[10],69.8%
O=C(CSc1nc(Nc2ccccc2)nc(N2CCOCC2)n1)Nc1cc(Cl)ccc1O,inhibition,[9],31.7%
same,inhibition,[10],20.4%
C/C(=N\NC(=S)NCc1ccccc1)c1ccc(Cl)cc1,inhibition,[9],-1.78%
same,inhibition,[10],-14.2%
